This passage reports residual activity results from ChEMBL document CHEMBL2218924, “A broad activity screen in support of a chemogenomic map for kinase signalling research and drug discovery” (Biochem J, 2013).

Molecules are shown by their SMILES.

In test [1] the target is ALK tyrosine kinase receptor (Homo sapiens) (UniProt Q9UM73). Particulars: at 10 µM.
The target in test [2] is T1, Activin receptor type-1B (Homo sapiens) (UniProt P36896).
T1 sequence (whole entry): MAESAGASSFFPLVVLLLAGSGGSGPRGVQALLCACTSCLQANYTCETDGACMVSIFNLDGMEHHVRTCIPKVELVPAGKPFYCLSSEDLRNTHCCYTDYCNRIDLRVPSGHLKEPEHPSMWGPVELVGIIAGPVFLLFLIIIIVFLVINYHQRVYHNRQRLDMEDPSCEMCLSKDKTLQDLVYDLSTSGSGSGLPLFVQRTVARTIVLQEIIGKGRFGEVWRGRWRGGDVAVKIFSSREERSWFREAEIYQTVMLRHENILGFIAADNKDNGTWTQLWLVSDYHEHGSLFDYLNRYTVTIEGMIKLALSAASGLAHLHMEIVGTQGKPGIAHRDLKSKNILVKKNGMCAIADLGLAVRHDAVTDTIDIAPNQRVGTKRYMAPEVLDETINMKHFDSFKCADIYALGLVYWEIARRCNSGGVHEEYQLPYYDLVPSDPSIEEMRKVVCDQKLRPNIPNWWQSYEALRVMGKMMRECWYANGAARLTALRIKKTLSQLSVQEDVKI
Particulars: at 1 µM.

The target of test [3] is T1, Activin receptor type-1B (Homo sapiens). Conditions: at 10 µM.
Test [4] deals with T2, AMP-activated protein kinase (AMPK) alpha-1/beta-1/gamma-1 (Homo sapiens) (UniProt P54619+Q9Y478+Q13131). Particulars: at 1 µM.
In test [5] the target is T2, AMP-activated protein kinase (AMPK) alpha-1/beta-1/gamma-1 (Homo sapiens). Conditions: at 10 µM.
Test [6] has as its target T3, AMP-activated protein kinase, AMPK (Homo sapiens) (UniProt P54646+O43741+P54619+Q9UGJ0+Q9Y478+Q13131+Q9UGI9). Conditions: at 1 µM.
The target in test [7] is T3, AMP-activated protein kinase, AMPK (Homo sapiens). Conditions: at 10 µM.
Test [8] has as its target T4, NUAK family SNF1-like kinase 1 (Homo sapiens) (UniProt O60285).
T4 sequence (whole entry): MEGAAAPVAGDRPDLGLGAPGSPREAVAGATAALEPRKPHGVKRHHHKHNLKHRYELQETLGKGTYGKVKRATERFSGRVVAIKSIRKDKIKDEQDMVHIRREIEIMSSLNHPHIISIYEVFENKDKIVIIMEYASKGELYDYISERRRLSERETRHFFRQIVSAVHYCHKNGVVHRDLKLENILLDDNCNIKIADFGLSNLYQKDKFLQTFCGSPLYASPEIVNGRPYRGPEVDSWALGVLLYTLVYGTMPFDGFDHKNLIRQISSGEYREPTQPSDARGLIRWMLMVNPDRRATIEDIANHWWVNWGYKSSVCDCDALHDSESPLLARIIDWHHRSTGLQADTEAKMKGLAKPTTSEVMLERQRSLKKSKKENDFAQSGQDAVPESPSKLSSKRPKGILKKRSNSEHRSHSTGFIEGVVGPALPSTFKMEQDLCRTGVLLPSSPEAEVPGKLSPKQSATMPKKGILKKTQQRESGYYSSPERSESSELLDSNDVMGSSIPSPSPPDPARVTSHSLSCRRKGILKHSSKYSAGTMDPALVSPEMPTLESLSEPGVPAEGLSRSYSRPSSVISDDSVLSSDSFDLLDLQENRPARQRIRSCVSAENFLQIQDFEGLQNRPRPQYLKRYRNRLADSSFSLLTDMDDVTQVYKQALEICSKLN
Conditions: at 1 µM.

Test [9] deals with T4, NUAK family SNF1-like kinase 1 (Homo sapiens). Particulars: at 10 µM.
The target in test [10] is T5, Mitogen-activated protein kinase kinase kinase 5 (Homo sapiens) (UniProt Q99683).
T5 sequence (whole entry): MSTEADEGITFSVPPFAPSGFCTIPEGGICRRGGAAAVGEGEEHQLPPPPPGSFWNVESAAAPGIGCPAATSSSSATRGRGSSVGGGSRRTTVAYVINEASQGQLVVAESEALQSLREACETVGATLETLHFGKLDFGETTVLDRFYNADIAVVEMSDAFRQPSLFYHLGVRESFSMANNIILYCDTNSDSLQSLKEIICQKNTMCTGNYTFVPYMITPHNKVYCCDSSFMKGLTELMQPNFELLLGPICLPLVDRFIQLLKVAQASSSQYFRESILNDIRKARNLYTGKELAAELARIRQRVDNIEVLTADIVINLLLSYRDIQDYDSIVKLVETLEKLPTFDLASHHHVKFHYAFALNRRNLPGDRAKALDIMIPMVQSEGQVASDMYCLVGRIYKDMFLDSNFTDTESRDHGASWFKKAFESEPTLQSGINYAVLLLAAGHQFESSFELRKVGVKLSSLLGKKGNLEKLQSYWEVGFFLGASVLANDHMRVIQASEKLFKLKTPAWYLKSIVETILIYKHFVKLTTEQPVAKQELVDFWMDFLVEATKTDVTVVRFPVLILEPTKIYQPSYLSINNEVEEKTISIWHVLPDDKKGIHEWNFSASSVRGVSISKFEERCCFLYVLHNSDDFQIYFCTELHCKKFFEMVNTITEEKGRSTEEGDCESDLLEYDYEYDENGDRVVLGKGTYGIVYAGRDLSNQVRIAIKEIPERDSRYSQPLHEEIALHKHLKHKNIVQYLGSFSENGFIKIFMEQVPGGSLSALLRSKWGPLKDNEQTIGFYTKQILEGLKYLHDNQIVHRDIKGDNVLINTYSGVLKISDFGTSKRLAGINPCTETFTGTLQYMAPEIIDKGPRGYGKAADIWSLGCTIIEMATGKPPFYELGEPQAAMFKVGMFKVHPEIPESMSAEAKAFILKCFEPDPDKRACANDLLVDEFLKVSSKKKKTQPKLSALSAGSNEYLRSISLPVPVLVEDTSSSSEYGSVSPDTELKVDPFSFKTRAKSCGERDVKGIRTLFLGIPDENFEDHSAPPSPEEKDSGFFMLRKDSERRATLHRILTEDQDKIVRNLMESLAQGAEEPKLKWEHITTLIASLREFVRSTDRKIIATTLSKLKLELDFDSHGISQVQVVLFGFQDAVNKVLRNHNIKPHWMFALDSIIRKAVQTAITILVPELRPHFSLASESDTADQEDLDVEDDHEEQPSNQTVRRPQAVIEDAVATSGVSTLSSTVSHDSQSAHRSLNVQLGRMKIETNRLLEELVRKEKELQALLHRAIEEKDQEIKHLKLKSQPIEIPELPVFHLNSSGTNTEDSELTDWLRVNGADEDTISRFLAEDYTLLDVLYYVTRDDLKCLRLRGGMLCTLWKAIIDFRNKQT
Conditions: at 1 µM.

The target of test [11] is Platelet-derived growth factor receptor alpha (Homo sapiens) (UniProt P16234). Conditions: at 1 µM.
Platelet-derived growth factor receptor alpha (Homo sapiens), sequence (P16234 whole entry): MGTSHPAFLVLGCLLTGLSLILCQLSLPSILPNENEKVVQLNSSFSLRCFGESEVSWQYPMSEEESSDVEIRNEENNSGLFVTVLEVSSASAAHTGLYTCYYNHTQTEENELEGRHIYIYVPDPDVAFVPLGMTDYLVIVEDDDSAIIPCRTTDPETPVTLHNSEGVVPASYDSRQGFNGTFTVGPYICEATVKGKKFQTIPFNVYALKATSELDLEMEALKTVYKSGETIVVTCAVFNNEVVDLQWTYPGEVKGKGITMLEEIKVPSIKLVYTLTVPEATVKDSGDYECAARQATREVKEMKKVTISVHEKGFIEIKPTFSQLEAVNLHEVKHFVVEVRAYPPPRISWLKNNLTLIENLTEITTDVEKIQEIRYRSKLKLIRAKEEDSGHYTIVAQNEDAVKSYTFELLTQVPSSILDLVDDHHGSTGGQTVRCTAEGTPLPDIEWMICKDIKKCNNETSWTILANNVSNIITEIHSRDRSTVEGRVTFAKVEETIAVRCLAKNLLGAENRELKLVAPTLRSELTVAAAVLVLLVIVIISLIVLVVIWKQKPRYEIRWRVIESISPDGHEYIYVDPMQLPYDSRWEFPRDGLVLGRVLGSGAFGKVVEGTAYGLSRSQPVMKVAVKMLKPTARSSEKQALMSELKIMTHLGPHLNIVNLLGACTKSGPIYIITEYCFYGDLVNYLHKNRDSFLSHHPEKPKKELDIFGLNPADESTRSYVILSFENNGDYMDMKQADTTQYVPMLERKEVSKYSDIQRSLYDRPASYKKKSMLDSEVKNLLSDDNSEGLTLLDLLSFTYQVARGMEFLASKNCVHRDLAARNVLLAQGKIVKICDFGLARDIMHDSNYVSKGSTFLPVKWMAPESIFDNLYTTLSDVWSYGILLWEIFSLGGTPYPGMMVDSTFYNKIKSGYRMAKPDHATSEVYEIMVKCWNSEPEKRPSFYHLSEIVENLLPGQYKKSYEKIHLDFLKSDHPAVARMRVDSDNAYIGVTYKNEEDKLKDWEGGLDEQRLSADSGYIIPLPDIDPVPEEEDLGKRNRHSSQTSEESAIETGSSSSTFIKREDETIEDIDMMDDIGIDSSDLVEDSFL
Test [12] has the same target. Conditions: at 10 µM.
Test [13] addresses Platelet-derived growth factor receptor beta (Homo sapiens) (UniProt P09619). Conditions: at 1 µM.
For test [14] the target is unchanged. Conditions: at 10 µM.
In test [15] the target is T6, 3-phosphoinositide-dependent protein kinase 1 (Homo sapiens) (UniProt O15530).
T6 sequence (whole entry): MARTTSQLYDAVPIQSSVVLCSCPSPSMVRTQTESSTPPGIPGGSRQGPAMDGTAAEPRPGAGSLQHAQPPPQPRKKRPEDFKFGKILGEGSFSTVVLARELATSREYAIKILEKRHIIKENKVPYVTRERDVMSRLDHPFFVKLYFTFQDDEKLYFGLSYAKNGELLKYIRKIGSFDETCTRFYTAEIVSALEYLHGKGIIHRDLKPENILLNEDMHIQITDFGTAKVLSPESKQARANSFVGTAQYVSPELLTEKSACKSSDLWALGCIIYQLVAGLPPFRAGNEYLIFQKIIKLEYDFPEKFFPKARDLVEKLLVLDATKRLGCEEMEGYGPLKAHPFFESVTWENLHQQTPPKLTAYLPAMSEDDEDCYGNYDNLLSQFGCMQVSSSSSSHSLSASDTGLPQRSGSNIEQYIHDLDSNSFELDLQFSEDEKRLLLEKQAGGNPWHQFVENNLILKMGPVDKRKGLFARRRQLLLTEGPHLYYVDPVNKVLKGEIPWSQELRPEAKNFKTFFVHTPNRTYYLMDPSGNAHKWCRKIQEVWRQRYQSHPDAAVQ
Particulars: at 1 µM.

In test [16] the target is T6, 3-phosphoinositide-dependent protein kinase 1 (Homo sapiens). Particulars: at 10 µM.
Test [17] deals with cAMP-dependent protein kinase catalytic subunit alpha (Homo sapiens) (UniProt P17612). Conditions: at 1 µM.
Test [18] has the same target. Particulars: at 10 µM.
For test [19], the target named is RAC-gamma serine/threonine-protein kinase (Homo sapiens) (UniProt Q9Y243). Particulars: at 1 µM.
RAC-gamma serine/threonine-protein kinase (Homo sapiens), sequence (Q9Y243 whole entry): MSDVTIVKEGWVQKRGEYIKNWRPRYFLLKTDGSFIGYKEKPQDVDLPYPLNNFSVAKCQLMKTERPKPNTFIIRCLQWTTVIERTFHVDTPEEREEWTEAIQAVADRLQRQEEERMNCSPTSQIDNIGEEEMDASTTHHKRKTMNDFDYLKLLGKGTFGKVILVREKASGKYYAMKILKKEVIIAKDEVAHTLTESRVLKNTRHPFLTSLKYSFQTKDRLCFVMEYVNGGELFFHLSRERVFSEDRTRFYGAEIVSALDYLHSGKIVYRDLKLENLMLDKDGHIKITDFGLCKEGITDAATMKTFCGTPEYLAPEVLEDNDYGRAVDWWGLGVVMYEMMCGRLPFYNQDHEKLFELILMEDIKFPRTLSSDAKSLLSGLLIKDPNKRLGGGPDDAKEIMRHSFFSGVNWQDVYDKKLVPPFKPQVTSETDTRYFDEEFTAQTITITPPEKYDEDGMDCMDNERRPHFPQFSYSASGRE
Test [20] has the same target. Conditions: at 10 µM.

ALK tyrosine kinase receptor (Homo sapiens), sequence (Q9UM73 19-1620 limits assumed): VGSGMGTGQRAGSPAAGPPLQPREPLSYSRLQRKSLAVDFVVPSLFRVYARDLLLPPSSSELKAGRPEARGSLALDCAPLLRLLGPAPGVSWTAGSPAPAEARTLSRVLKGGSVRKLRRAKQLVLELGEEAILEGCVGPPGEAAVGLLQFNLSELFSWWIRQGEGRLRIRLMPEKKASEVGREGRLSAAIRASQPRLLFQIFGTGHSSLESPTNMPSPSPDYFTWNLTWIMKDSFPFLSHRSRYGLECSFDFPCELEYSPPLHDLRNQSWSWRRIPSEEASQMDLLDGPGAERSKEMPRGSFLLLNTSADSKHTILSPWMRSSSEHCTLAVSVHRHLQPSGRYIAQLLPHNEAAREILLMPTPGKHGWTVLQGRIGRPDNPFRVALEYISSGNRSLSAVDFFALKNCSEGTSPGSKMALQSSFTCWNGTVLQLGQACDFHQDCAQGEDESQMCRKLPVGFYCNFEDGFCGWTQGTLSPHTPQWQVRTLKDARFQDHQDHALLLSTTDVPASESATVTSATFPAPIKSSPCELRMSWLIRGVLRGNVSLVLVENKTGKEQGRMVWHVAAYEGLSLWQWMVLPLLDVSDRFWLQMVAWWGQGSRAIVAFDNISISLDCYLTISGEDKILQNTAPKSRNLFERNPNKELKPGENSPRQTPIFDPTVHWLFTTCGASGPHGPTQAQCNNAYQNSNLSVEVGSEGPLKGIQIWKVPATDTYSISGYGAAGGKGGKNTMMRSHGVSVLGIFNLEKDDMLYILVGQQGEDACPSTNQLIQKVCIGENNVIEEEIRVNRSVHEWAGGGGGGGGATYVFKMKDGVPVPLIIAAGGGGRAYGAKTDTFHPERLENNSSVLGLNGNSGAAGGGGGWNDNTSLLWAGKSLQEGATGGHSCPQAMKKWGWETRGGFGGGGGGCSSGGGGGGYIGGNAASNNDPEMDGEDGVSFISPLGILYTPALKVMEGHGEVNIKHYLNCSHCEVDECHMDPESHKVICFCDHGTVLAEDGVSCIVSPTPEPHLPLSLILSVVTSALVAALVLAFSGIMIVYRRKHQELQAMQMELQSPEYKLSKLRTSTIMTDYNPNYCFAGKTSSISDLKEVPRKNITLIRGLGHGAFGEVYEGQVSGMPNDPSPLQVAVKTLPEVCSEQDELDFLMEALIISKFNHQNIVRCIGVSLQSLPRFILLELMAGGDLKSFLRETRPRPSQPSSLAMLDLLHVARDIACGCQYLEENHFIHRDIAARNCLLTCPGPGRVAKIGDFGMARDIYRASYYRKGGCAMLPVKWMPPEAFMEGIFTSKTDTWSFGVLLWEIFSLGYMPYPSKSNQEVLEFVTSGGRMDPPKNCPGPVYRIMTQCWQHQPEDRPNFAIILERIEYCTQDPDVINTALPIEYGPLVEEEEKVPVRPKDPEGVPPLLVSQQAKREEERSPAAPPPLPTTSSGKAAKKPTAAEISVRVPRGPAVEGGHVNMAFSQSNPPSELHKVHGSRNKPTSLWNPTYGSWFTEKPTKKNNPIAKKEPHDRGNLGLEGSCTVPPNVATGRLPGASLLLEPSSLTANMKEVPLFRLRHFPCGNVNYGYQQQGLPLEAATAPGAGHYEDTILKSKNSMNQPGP
Platelet-derived growth factor receptor beta (Homo sapiens), sequence (P09619 whole entry): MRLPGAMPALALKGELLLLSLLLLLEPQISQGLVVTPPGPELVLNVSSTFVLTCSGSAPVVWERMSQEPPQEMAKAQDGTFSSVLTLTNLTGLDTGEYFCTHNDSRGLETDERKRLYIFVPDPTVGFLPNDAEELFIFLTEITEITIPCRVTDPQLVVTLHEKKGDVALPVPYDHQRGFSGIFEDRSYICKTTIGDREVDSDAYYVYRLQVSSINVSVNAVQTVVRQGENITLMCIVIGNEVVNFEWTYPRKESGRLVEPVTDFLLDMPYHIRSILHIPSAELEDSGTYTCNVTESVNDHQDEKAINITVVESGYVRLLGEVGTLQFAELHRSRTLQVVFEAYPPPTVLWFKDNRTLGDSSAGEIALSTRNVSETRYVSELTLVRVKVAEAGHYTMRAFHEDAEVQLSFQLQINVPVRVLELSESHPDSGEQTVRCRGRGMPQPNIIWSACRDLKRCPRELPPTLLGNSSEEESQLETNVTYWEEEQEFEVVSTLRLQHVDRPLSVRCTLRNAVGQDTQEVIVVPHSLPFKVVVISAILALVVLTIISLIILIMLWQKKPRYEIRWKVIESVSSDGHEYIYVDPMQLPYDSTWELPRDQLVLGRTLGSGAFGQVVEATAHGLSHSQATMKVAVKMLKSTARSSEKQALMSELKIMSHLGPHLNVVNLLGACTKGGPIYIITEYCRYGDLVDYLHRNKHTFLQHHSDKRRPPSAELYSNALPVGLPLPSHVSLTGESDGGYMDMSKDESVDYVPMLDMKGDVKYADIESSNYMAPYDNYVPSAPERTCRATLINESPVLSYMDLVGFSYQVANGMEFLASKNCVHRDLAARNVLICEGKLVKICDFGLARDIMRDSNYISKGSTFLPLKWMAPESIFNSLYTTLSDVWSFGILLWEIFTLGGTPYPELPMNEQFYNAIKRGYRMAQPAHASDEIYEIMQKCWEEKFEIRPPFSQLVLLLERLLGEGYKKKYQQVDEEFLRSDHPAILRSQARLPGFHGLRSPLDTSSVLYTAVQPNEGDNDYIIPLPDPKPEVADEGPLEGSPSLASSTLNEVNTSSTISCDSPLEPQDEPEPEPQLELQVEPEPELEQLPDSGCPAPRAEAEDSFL

`O=Nc1c(-c2c(O)[nH]c3ccccc23)[nH]c2ccccc12`: the residual activity in test [1] worked out at 18%; in test [2], 104%; in [3], 72%; in test [4], 2%; in [5], 0%; in [6], 1%. The residual activity in [7] came to 3%; in test [8], 4%; in [9] it was 7%; in [10], 52%; in [11], 87%; in [12], 37%. The residual activity in test [13] is 84%; in test [14], 26%; in test [15], 53%; in [16], 9%; in [17] it was 90%; in test [18], 54%. Further, the residual activity worked out at 95% in [19] and 64% in test [20].

As for `O=C1Nc2ccccc2/C1=C1/Nc2ccccc2/C1=N\OCCC(O)CO` (stereo not drawn), the residual activity is 2% in test [1]; 4% in test [4]; 4% in [5]; 3% in test [6]; 4% in [7]; 2% in test [8]. Moreover, the residual activity was 5% in test [9]; 68% in [10]; 79% in test [11]; 28% in test [12]; 79% in test [13]; 24% in [14]. Further, the residual activity worked out at 29% in test [15]; 6% in test [16]; 38% in test [18]; 80% in [19]; 36% in [20].

In the case of `Cc1cncc2cccc(S(=O)(=O)N3CCCN(C(=O)CN)C[C@H]3C)c12`, the residual activity was found to be 137% in [2]; 86% in test [3]; 98% in [4]; 66% in test [5]; 97% in test [6]; 45% in test [7]. Moreover, the residual activity in [8] was 95%; in test [9], 71%; in test [10], 98%; in [13], 100%; in test [14], 96%; in test [17], 69%. In addition, the results for the residual activity in test [18], in test [19] and in [20] were 59%, 100% and 84%, respectively.

For the compound `CN(C)CCCn1cc(C2=C(c3c[nH]c4ccccc34)C(=O)NC2=O)c2ccccc21`, the residual activity was 119% in test [2]; 76% in test [3]; 44% in [4]; 10% in test [5]; 26% in test [6]; 4% in test [7]. Also, the residual activity is 35% in [8]; 11% in [9]; 121% in test [11]; 78% in [12]; 106% in test [13]; 65% in [14]. Moreover, the residual activity came to 63% in test [15]; 15% in test [16]; 60% in test [17]; 20% in test [18]; 30% in [19]; 7% in test [20].

In the case of `c1ccc2c(-c3ccncc3)c[nH]c2c1`, the residual activity in [1] is 105%; in test [3] it was 110%; in test [4], 93%; in test [5], 82%; in [7] it was 85%; in test [8], 97%. Also, the residual activity in test [9] worked out at 84%; in [10], 93%; in test [15] it was 111%; in test [16], 110%; in test [17] it was 93%; in test [18], 50%. Besides, the residual activity in [19] is 89%; in [20], 76%.

Take `Cn1nc2c3c(cccc31)C(=O)c1ccccc1-2`: the residual activity in test [1] was found to be 45%; in test [2], 104%; in test [3], 109%; in test [4] it was 91%; in [5], 73%; in test [6], 81%. Moreover, the residual activity in [7] came to 85%; in test [8], 57%; in test [9], 31%; in test [10], 71%; in test [13], 91%; in [14], 88%. The residual activity was 95% in [15]; 74% in test [16]; 87% in [17]; 90% in test [18]; 95% in [19]; 91% in test [20].

With `COc1ccc(C(=O)Nc2sc3c(c2C(N)=O)CCCC3)cc1OC`, the residual activity is 72% in test [1]; 83% in test [3]; 90% in [4]; 78% in test [5]; 93% in test [6]; 75% in test [7]. Besides, the residual activity in test [8] worked out at 87%; in test [9], 75%; in [10] it was 114%; in test [11], 87%; in test [12], 86%; in test [13] it was 89%. The residual activity in test [14] was 97%; in [15] it was 95%; in test [16], 96%; in test [17], 97%; in test [18], 95%; in [19], 102%. The residual activity in test [20] was found to be 87%.

Regarding `Cc1cc2ncc(-c3ccccc3)nc2cc1C`, the residual activity is 60% in test [1]; 105% in [4]; 74% in test [5]; 92% in [8]; 94% in [9]; 78% in test [10]. The residual activity is 99% in test [13]; 96% in [14]; 86% in test [17]; 75% in [18]; 90% in test [19]; 87% in test [20].
